# Results reported in the supplement of paper PMC6555819.
# System: FXR:RXRa (NR concentration 270 nM, RXRa partner concentration 90 nM)
# Assay: PBM binding z-score (relative to random genomic background probes); higher = stronger binding; sequences stand for … in GC…GCGATTGACAGCGTAGAATGAAGG
# Procedure, shortened: (§1)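 Regression normalization was applied to scanned fluorescence from custom Agilent 4×180K protein-binding microarrays. Before scanning, arrays were incubated 1 h with ligand-free nuclear receptor dimers, and binding was detected with antibodies against each partner (one per run). Binding z-scores use the random background probes as reference.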
row,Sequence,PBM binding z-score
1,TCGACTAGGTTACGGGGGCATTCAGGGATGAAGA,2.94
2,CTATGTAGGTTAAGGGGGACATTCAGTTTGAAAG,1.22
3,CCGAGTAGGTTAGGAGGGGGCATTCAGTGCGAAT,2.47
4,CTGTGTAGGTTAAGGGGGTCATTCAGTTTGAAAG,5.15
5,CTATGTAGGTTAAGGGGGTCACTCAGTTTGAAAG,4.57
6,TCGAGTAGGTTAAGGGGGCATTCAGGGATGAAGA,2.95
7,TCGAGTTGGTTACGGGGGCATTCAGGGATGAAGA,2.61
8,TCGAGTAGTTTACGGGGGCATTCAGGGATGAAGA,1.17
9,TCGAGTAGGTTACGGGGGCATGCAGGGATGAAGA,2.17
10,CCGAGTAGGGTACGAGGGGGCATTCAGTGCGAAT,1.83
11,CCGAGTAGGTTACGAGGGGGAATTCAGTGCGAAT,0.932
12,CCGAGTAGGTTACAAGGGGGCATTCAGTGCGAAT,2.05
13,CTATGTAGGTTAAGGGGATCATTCAGTTTGAAAG,0.585
14,TCGAGTAGGTTACGGGCGCATTCAGGGATGAAGA,0.124
15,TCGAGTAGGTTACGGGGGCATTTAGGGATGAAGA,3.13
16,CTATGTAGGTTTAGGGGGTCATTCAGTTTGAAAG,4.33
17,TCGAGTAGGTTACGGGGGCATTCCGGGATGAAGA,2.68
18,TCGAGTAGGTTACCGGGGCATTCAGGGATGAAGA,0.549
19,TCGAGTAGGTGACGGGGGCATTCAGGGATGAAGA,2.66
20,CCGAGTAGGTTACGAGGTGGCATTCAGTGCGAAT,0.103

row,Sequence,PBM binding z-score
1,CTATGTAGGGTAAGGGGGTCATTCAGTTTGAAAG,5.03
2,CTATGTAGGTTCAGGGGGTCATTCAGTTTGAAAG,5.43
3,CCGAGTAGTTTACGAGGGGGCATTCAGTGCGAAT,1.62
4,CCGAGTAGGTTACGAGGGTGCATTCAGTGCGAAT,0.536
5,TCGAGTAGGTTACGGGGGCATTCAAGGATGAAGA,2.72
6,CTATGTACGTTAAGGGGGTCATTCAGTTTGAAAG,4.34
7,TCGAGTAGGTTACGGGGGCTTTCAGGGATGAAGA,1.64
8,CCGAGTAGGTTACGAGGGGGCATTCTGTGCGAAT,2.88
9,TCGCGTAGGTTACGGGGGCATTCAGGGATGAAGA,2.62
10,TCGAGTAGGTTACGGGGGCATTCATGGATGAAGA,2.37
11,CTATGTAGGTTAAGGGGGTCATTCACTTTGAAAG,5.19
12,CCGAGTATGTTACGAGGGGGCATTCAGTGCGAAT,1.03
13,CTATGTAGGTTAAGGGCGTCATTCAGTTTGAAAG,0.15
14,CCGAGTAGGTTACGAGGGGGCAGTCAGTGCGAAT,2.18
15,CTATGTCGGTTAAGGGGGTCATTCAGTTTGAAAG,4.86
16,TCGAGTAGGTTAGGGGGGCATTCAGGGATGAAGA,3.28
17,CTTTGTAGGTTAAGGGGGTCATTCAGTTTGAAAG,5.24
18,TCGAGTAGGTTACGAGGGCATTCAGGGATGAAGA,0.963
19,TCGAGTAGGTTACGGAGGCATTCAGGGATGAAGA,0.282

# System: LXRa:RXRa (NR concentration 270 nM, RXRa partner concentration 90 nM)
# Assay: as above
# Procedure, shortened: as §1
row,Sequence,PBM binding z-score
1,TCGACTAGGTTACGGGGGCATTCAGGGATGAAGA,2.96
2,CTATGTAGGTTAAGGGGGACATTCAGTTTGAAAG,1.63
3,CCGAGTAGGTTAGGAGGGGGCATTCAGTGCGAAT,4.27
4,CTGTGTAGGTTAAGGGGGTCATTCAGTTTGAAAG,4.93
5,CTATGTAGGTTAAGGGGGTCACTCAGTTTGAAAG,4.36
6,TCGAGTAGGTTAAGGGGGCATTCAGGGATGAAGA,2.79
7,TCGAGTTGGTTACGGGGGCATTCAGGGATGAAGA,2.2
8,TCGAGTAGTTTACGGGGGCATTCAGGGATGAAGA,2.22
9,TCGAGTAGGTTACGGGGGCATGCAGGGATGAAGA,2.53
10,CCGAGTAGGGTACGAGGGGGCATTCAGTGCGAAT,4.84
11,CCGAGTAGGTTACGAGGGGGAATTCAGTGCGAAT,1.98
12,CCGAGTAGGTTACAAGGGGGCATTCAGTGCGAAT,7.37
13,CTATGTAGGTTAAGGGGATCATTCAGTTTGAAAG,0.973
14,TCGAGTAGGTTACGGGCGCATTCAGGGATGAAGA,0.321
15,TCGAGTAGGTTACGGGGGCATTTAGGGATGAAGA,3
16,CTATGTAGGTTTAGGGGGTCATTCAGTTTGAAAG,4.71
17,TCGAGTAGGTTACGGGGGCATTCCGGGATGAAGA,2.91
18,TCGAGTAGGTTACCGGGGCATTCAGGGATGAAGA,0.561
19,TCGAGTAGGTGACGGGGGCATTCAGGGATGAAGA,2.37
20,CCGAGTAGGTTACGAGGTGGCATTCAGTGCGAAT,2.1

row,Sequence,PBM binding z-score
1,CTATGTAGGGTAAGGGGGTCATTCAGTTTGAAAG,4.71
2,CTATGTAGGTTCAGGGGGTCATTCAGTTTGAAAG,5.56
3,CCGAGTAGTTTACGAGGGGGCATTCAGTGCGAAT,4.8
4,CCGAGTAGGTTACGAGGGTGCATTCAGTGCGAAT,5.55
5,TCGAGTAGGTTACGGGGGCATTCAAGGATGAAGA,3.01
6,CTATGTACGTTAAGGGGGTCATTCAGTTTGAAAG,4.93
7,TCGAGTAGGTTACGGGGGCTTTCAGGGATGAAGA,2.06
8,CCGAGTAGGTTACGAGGGGGCATTCTGTGCGAAT,7.2
9,TCGCGTAGGTTACGGGGGCATTCAGGGATGAAGA,3.1
10,TCGAGTAGGTTACGGGGGCATTCATGGATGAAGA,2.82
11,CTATGTAGGTTAAGGGGGTCATTCACTTTGAAAG,5.06
12,CCGAGTATGTTACGAGGGGGCATTCAGTGCGAAT,4.44
13,CTATGTAGGTTAAGGGCGTCATTCAGTTTGAAAG,0.294
14,CCGAGTAGGTTACGAGGGGGCAGTCAGTGCGAAT,6.39
15,CTATGTCGGTTAAGGGGGTCATTCAGTTTGAAAG,5.24
16,TCGAGTAGGTTAGGGGGGCATTCAGGGATGAAGA,3.15
17,CTTTGTAGGTTAAGGGGGTCATTCAGTTTGAAAG,5.35
18,TCGAGTAGGTTACGAGGGCATTCAGGGATGAAGA,1.16
19,TCGAGTAGGTTACGGAGGCATTCAGGGATGAAGA,0.497
